In PubChem BioAssay AID559 (PCMD, 2006) one finds inhibition data, which are given here for 96 compounds.

SMILES strings stand for the structures. About 100 (0.2%) of roughly 62,000 compounds were called active. Rule as the data show it: active = inhibition above about 20%; inactive = the rest. The list comes from a sample in which actives are over-represented; it also holds similar structures and randomly drawn compounds.

The target in the test is DNA-directed RNA polymerase subunit beta (Escherichia coli (strain K12)) (UniProt P0A8V2). The experiment in a line: E. coli RNAP inhibitors, biochemical (AID 559).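 Also: 0% = enzyme without compound and 100% = no enzyme blank.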 Particulars: fluorescence transcription assay, active compounds read high,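 tested at 10 µM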.
DNA-directed RNA polymerase subunit beta (Escherichia coli (strain K12)), sequence (P0A8V2 whole entry, looked up): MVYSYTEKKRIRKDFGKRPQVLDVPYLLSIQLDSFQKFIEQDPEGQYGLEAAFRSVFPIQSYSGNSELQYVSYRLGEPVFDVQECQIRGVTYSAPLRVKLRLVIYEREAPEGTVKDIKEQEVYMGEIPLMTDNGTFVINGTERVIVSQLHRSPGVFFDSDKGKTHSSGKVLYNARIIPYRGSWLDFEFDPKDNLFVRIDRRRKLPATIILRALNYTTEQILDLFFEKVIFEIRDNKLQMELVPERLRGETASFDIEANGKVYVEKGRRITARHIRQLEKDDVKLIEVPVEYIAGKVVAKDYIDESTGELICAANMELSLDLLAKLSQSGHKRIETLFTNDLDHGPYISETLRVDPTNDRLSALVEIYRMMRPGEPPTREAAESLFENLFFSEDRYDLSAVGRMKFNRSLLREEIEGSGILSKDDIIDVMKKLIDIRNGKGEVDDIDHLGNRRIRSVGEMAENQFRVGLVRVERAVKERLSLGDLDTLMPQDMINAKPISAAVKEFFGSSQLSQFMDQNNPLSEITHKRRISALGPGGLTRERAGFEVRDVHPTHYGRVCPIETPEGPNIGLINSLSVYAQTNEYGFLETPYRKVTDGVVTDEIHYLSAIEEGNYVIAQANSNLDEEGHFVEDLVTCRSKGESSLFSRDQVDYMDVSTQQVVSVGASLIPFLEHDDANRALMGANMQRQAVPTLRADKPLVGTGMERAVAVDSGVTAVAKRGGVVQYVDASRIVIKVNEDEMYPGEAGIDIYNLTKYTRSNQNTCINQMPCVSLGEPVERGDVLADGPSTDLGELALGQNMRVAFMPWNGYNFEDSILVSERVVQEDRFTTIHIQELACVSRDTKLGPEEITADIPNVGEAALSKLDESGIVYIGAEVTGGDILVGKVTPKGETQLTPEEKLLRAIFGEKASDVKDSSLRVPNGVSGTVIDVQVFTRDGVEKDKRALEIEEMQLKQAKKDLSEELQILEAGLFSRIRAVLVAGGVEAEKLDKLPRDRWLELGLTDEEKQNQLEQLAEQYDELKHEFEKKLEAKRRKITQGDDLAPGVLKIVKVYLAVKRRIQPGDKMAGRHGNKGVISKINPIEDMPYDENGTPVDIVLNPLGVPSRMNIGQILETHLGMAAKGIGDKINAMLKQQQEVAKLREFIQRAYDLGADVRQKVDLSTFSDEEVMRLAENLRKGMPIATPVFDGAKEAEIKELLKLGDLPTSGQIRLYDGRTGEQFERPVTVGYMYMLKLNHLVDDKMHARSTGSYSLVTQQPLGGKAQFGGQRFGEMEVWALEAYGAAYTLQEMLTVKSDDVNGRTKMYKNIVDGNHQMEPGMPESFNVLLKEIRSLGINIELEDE
Regarding `Cc1ccc(NC(=O)NCC(c2cccnc2)N2CCOCC2)cc1` (stereo unspecified), the inhibition – broadly, the change of the read-out against control, counted positive when it falls – is 6.82% (inactive).
Take `O=C(CNS(=O)(=O)c1cccc(C(F)(F)F)c1)Nc1ccccc1F`: the inhibition is 12.6% (inactive).
Regarding `CCCn1c(SCC(=O)Nc2c(C)cccc2C)nnc1C(C)C`, the inhibition is -6.26% (inactive).
In the case of `CCOC(=O)c1ccc(NC(=O)CSc2ncccn2)cc1`, the inhibition was 18.1% (inactive).
For `CN(C)/C=C1/C(=O)Nc2ccccc21` the value was 12.9% (inactive); for `COc1cccc2sc(Nc3nc(C)c(C(C)=O)s3)nc12`, -0.4% (inactive); for `O=C(c1cccs1)N(C(=O)c1cccs1)c1ccccn1`, 4.36% (inactive).
For `O=C(Nc1ccccc1F)c1cc(S(=O)(=O)N2CCCCC2)cs1` the value was -4.61% (inactive).
Turning to `CCCCOc1ccc(NC(=O)CSCC(=O)OCC)cc1`, the inhibition is 20.6% (active).
Turning to `CCCCCCn1c(SCC(=O)c2ccccc2)nc2c1c(=O)[nH]c(=O)n2C`, the inhibition is -4.3% (inactive).
Next, `O=C(NCc1ccccc1)C1C(=O)N(Cc2ccccc2)C(=O)C1C1(O)CCCC1` (stereo unspecified): -8.01% (inactive); `Cn1c(=O)n(C)c(=O)n(CC(=O)N2CCCCC2)c1=O`: 5.37% (inactive).
Take `O=C(NC1CCCCC1)n1c(=O)oc2cc(S(=O)(=O)N3CCCCC3)ccc21`: the inhibition was 5.56% (inactive).
For the compound `COc1ccc(Br)cc1/C=N/n1c(C)nnc1C`, the inhibition was 11.2% (inactive).
Take `O=S(=O)(O)c1nc2ccccc2n1Cc1ccc(Cl)cc1Cl`: the inhibition is 4.09% (inactive).
In the case of `CCOc1ccc(Cn2c(SCCCCC#N)nc3c2c(=O)n(C)c(=O)n3C)cc1OCC`, the inhibition was 1.66% (inactive).
For `CC(C(=O)N1CCOCC1)N1c2cccc3cccc(c23)S1(=O)=O` (stereo unspecified), the inhibition is 8.72% (inactive).
For `CCOc1ccc(NC(=O)CCC(=O)n2nc(C)cc2C)cc1` the value was 7.47% (inactive).
Turning to `CC(=O)C1C(c2ccc(Cl)cc2)NC(=O)NC1(O)C(F)(F)F` (stereo unspecified), the inhibition is 5.59% (inactive).
Next, `CCOC(=O)C1CCCN(C(=O)c2sc3nc(C)nc(N4CCOCC4)c3c2C)C1` (stereo unspecified): 6.92% (inactive).
`Cc1ccc2c(c1)sc1ncc(NC(=O)c3ccccc3)c(=O)n12`: the inhibition was -11.4% (inactive).
Consider `Cc1ccc(C2CC(c3cccc(Br)c3)n3nc(N)nc3N2)cc1` (stereo unspecified), for which the inhibition is 8.67% (inactive).
As to `Cc1c(NC(=O)Nc2ccccc2Cl)sc(=S)n1C`, the inhibition was 4.97% (inactive).
Take `Cc1ccc(C(=O)CSc2nc3ccccc3c(=O)n2N)o1`: the inhibition is 4.54% (inactive).
Regarding `CCC(C(=O)N1CCOCC1)n1c(C(=O)OC)cc2occc21` (stereo unspecified), the inhibition is -1.1% (inactive).
Take `O=C(Nc1ccccc1N1CCCCC1)c1ccc2nccnc2c1`: the inhibition is 5.19% (inactive).
Next, `CC(=O)OCc1cc2cc(C)ccc2[nH]c1=O`: 8.56% (inactive); `Cc1ccc(O)c(NC(=O)COc2cc(C)ccc2C)c1`: 4.28% (inactive).
As to `O=C(Nc1cccc(Cl)c1)OCc1ccccn1`, the inhibition was 5.59% (inactive).
Take `COc1cc(C2C3C(=O)N(c4ccccc4)C(=O)C3ON2c2ccccc2)ccc1O` (stereo unspecified): the inhibition was 6.83% (inactive).
Take `CCc1c(C)c2c(C)[nH]nc2oc1=O`: the inhibition was 6.94% (inactive).
As for `Cn1c(=O)n(C)c2cc(S(=O)(=O)N3CCCc4ccccc43)ccc21`, the inhibition was 0.45% (inactive).
As for `Nc1nnnn1/N=C/c1cccs1`, the inhibition is 0.8% (inactive).
Take `COc1ccc(CNC(=O)c2c(C)cc(=O)oc2C)cc1OC`: the inhibition was 8.6% (inactive).
For `CCCNS(=O)(=O)c1ccc2c(c1)CCCN2C(C)=O` the value was 5.31% (inactive); for `CCNc1nc(N)nc(Oc2ccc(OCC)nn2)n1`, 16.5% (inactive).
On to `CCOc1ccc(NS(=O)(=O)c2ccc(OCC(=O)NCCCOC)cc2)cc1`, for which the inhibition is 0.48% (inactive).
For `COc1ccc(OCC(=O)OCC(=O)Nc2ccc(S(=O)(=O)N3CCCCC3)cc2)cc1` the value was 6.57% (inactive); for `Cc1csc(NC(=O)NC2(C(F)(F)F)Oc3ccccc3O2)n1`, 30.9% (active); for `Nc1nonc1-c1nc2ccccc2n1Cc1ccc(F)cc1`, 1.54% (inactive).
Regarding `CC(=O)Nc1ccc(S(=O)(=O)N2CCN(C3CCCCCCC3)CC2)cc1`, the inhibition is 4.11% (inactive).
With `Cc1cc(C)c(C(=O)CN2C(=O)CCC2=O)cc1C`, the inhibition was 1.27% (inactive).
`Cc1nnc(NC(=O)CSc2nccn2-c2cccc(C)c2C)s1`: the inhibition was 8.46% (inactive).
Regarding `CCOC(=O)c1c(CN2CCOCC2)n(-c2ccccc2)c2ccc(O)cc12`, the inhibition is 9.89% (inactive).
Consider `c1cnn(-c2cc(N3CCOCC3)ncn2)c1`, for which the inhibition is -13.1% (inactive).
Regarding `Cc1cc(NC(=O)CSc2nnc(-c3ccc(Cl)s3)o2)no1`, the inhibition was 2.94% (inactive).
For `O=C(O)C1CC=CCC1C(=O)NCCc1ccccc1` (stereo unspecified) the value was -1.18% (inactive); for `CNC(=O)C1CC(=O)N(Cc2ccc3c(c2)OCO3)C(=Nc2ccc(F)cc2)S1` (stereo unspecified), -0.38% (inactive); for `CN1CCc2c(sc3c2c(NCc2ccco2)nc2nnnn23)C1`, -5.9% (inactive).
Consider `Cc1cc(C)nc(NC2=NCC(=O)N2c2ccc(Cl)cc2)n1`, for which the inhibition was 9.3% (inactive).
Regarding `Cc1ccccc1C(=O)Nc1cccc(-c2nnc(SCC(=O)O)n2C)c1`, the inhibition is 12.2% (inactive).
For `COCCCN(C(=O)Cn1ncc2c(=O)oc3ccc(C)cc3c21)C(C)c1ccncc1` (stereo unspecified) the value was 5.04% (inactive).
In the case of `Cn1c(SCC(=O)Nc2cccc(O)c2)nnc1-c1ccc(S(=O)(=O)N2CCOCC2)cc1`, the inhibition is 0.17% (inactive).
As for `C=C(Br)CN1CCN(CC(=C)Br)CC1`, the inhibition was 5.48% (inactive).
Next, `Cc1ccc(CC2CC(=O)N(c3ccc4c(c3)OCCO4)C2=O)cc1` (stereo unspecified): 7.6% (inactive); `CCn1c(CSc2ncccn2)nnc1SCC(=O)N1c2ccccc2CC1C` (stereo unspecified): 4.54% (inactive); `COCCN(C(=O)CCC(=O)Nc1ccccn1)C(C(=O)NCCC(C)C)c1ccc(OC)cc1` (stereo unspecified): 9.79% (inactive).
For `Cc1cc(C)nc(NC(=O)Nc2ccccc2C(F)(F)F)n1`, the inhibition was 3.47% (inactive).
Take `COCCCNC(=O)c1ccc(CNS(=O)(=O)c2ccc(NC(C)=O)cc2)cc1`: the inhibition was -9.1% (inactive).
For `Cc1cc2c(=O)n(C)c(SCC(=O)c3cc4ccccc4o3)nc2s1` the value was 20.9% (active); for `COc1ccc(Cl)cc1S(=O)(=O)Nc1cccc(C(=O)O)c1`, 4.26% (inactive); for `NC(CSC12CC3CC(CC(C3)C1)C2)C(=O)O` (stereo unspecified), 4.34% (inactive).
In the case of `Cc1ccc(S(=O)(=O)N2CCN(C(=O)CCC(=O)NC3CCCc4ccccc43)CC2)cc1` (stereo unspecified), the inhibition was 8.3% (inactive).
Regarding `CCCOc1ccc(NC(=O)C2CCCNC2=O)cc1` (stereo unspecified), the inhibition is 2.77% (inactive).
For `CCC(C)(NC(=O)c1ccccn1)C(=O)NC1CCCCC1` (stereo unspecified) the value was 24.2% (active); for `Cc1cccc(C2c3c(n(C)c(=O)n(C)c3=O)N=C3c4ccccc4C(=O)C32)c1` (stereo unspecified), 8.94% (inactive).
For `Cn1c(=O)cc(OCCCC(=O)N2CCN(Cc3ccc4c(c3)OCO4)CC2)c2ccccc21`, the inhibition is 14.1% (inactive).
Next, `O=S(=O)(c1ccc(OCC(O)CN2CCN(c3ccccc3Cl)CC2)cc1)N1CCOCC1` (stereo unspecified): 1.46% (inactive).
Take `C[C@H](NC(=O)OC(C)(C)C)c1nnc(SCC(N)=O)o1`: the inhibition was -0.35% (inactive).
As to `Cc1ccccc1CN1CCN(CC(=O)NCc2ccccn2)C1=O`, the inhibition was -3.92% (inactive).
With `O=C(CCCOc1ccccc1)Nc1cccc(C(=O)O)c1`, the inhibition was 5.97% (inactive).
For the compound `Cc1ccc(S(=O)(=O)N2C3C=CC(C3)C2C(=O)O)cc1` (stereo unspecified), the inhibition was 8.4% (inactive).
For `CCC(=O)Nc1cccc(NC(=O)c2cccnc2)c1`, the inhibition is 1.22% (inactive).
For `Clc1ccc(C2CC(c3cccs3)n3ncnc3N2)cc1Cl` (stereo unspecified), the inhibition is 3.31% (inactive).
For `O=C(CSc1n[nH]c(-c2cccnc2)n1)Nc1ccnc2ccccc12`, the inhibition is 11.1% (inactive).
Regarding `COC(=O)c1ccc(C2CC(=O)Nc3cc(OC)c(OC)cc32)cc1` (stereo unspecified), the inhibition is 3.45% (inactive).
Turning to `Cc1cccc(N2C(=O)SC(N(CC(=O)O)c3cccc(C)c3)C2=O)c1` (stereo unspecified), the inhibition is 6.1% (inactive).
For `CCOC(=O)NC(C(F)(F)F)(C(F)(F)F)P(=O)(c1ccccc1)c1ccccc1` the value was 12.5% (inactive); for `O=C1CCC(Cc2ccccc2)N1` (stereo unspecified), 6.1% (inactive); for `CCC(C)(C(=O)NC1CCCC1)N(C(=O)CNC(C)=O)c1ccc(C)cc1` (stereo unspecified), 2.29% (inactive).
Turning to `O=C(NCc1cccs1)C1CCN(S(=O)(=O)c2ccc3c(c2)OCCO3)CC1`, the inhibition was 7.85% (inactive).
Regarding `Cc1csc(NC(=O)CN2CCCCCC2)n1`, the inhibition is 10.6% (inactive).
In the case of `CC1=C(C)CC2C(=O)N(c3cccc4ccccc34)C(=O)C2C1` (stereo unspecified), the inhibition was 5.39% (inactive).
With `COc1ccc(CN2CN(C(C)C)CSC2=S)cc1`, the inhibition is 0.75% (inactive).
For `COc1cc(OC)cc(-c2nc3nc(C)c(CCC(=O)NCc4ccco4)c(C)n3n2)c1`, the inhibition is 0.61% (inactive).
On to `CC1CCCN(c2ccc(C(=O)NCCc3ccccc3)cn2)C1` (stereo unspecified), for which the inhibition was 9.14% (inactive).
Regarding `COc1cccc(C(CC(=O)NCCN2CCOCC2)NS(=O)(=O)c2ccc(C)cc2)c1OC` (stereo unspecified), the inhibition is 4.2% (inactive).
Take `COc1ccc(N2CCN(C(=O)CSc3ncnc4c3cnn4-c3ccc(OC)cc3)CC2)cc1`: the inhibition was 3.59% (inactive).
For `CCOc1ccccc1Nc1nnc(SCc2ccc(C(=O)OC)o2)s1` the value was 3.87% (inactive); for `Cc1noc(NS(=O)(=O)c2ccc(NC(=O)C34CCC(CC3)C4)cc2)c1C`, 3.43% (inactive); for `CC(C)OC(=O)CN1C(=O)c2ccccc2C1=O`, 8.17% (inactive).
On to `CCn1c(SCC(=O)Nc2cccc(F)c2)nnc1-c1cc2cc(Br)ccc2o1`, for which the inhibition was 9.56% (inactive).
`CSc1nc2ccc(S(=O)(=O)N3CCc4ccccc43)cc2s1`: the inhibition is 0.59% (inactive).
Take `CC(C)C(c1nnnn1Cc1ccccc1)N1CCC(C(N)=O)CC1` (stereo unspecified): the inhibition is 9.07% (inactive).
`CC(=O)Oc1cccc(N2C(=O)C3CC=C(Cl)CC3C2=O)c1` (stereo unspecified): the inhibition was 9.02% (inactive).
As to `CCN1C(=O)/C(=C2/Sc3ccccc3N2CCCS(=O)(=O)O)SC1=S`, the inhibition is 14% (inactive).
